Test results from PubChem BioAssay AID1445 (SRMLSC, 2008).
Among all 220,000 compounds or so, about 910 (0.41%) were called active. The sample holds actives, similar compounds and a random draw of the others, so the mix is not that of the screen.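 Rule for the calls: active = primary inhibition above the hit cutoff, then over 50% inhibition at one or more dose response concentrations (cut at about 23% in these data, passing the limit was not always enough); inconclusive = conflicting primary data, or primary hits not chosen for dose response; inactive = low primary inhibition, or under 50% at every dose.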 Measured potencies and affinities stand elsewhere.

These compounds were tested against Aminopeptidase N (Plasmodium falciparum (isolate 3D7)) (UniProt O96935) (assay: P. falciparum M1AAP inhibitors, biochemical, fluorogenic H-Leu-NHMec substrate, 1536-well (AID 1445;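 note: plate controls were DMSO full reaction for no effect and no enzyme background for full effect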)). Conditions: recombinant M1AAP, H-Leu-NHMec fluorogenic kinetic assay; at 30 µM, stronger effect = higher value unless noted.
Aminopeptidase N (Plasmodium falciparum (isolate 3D7)), sequence (O96935 whole entry, looked up): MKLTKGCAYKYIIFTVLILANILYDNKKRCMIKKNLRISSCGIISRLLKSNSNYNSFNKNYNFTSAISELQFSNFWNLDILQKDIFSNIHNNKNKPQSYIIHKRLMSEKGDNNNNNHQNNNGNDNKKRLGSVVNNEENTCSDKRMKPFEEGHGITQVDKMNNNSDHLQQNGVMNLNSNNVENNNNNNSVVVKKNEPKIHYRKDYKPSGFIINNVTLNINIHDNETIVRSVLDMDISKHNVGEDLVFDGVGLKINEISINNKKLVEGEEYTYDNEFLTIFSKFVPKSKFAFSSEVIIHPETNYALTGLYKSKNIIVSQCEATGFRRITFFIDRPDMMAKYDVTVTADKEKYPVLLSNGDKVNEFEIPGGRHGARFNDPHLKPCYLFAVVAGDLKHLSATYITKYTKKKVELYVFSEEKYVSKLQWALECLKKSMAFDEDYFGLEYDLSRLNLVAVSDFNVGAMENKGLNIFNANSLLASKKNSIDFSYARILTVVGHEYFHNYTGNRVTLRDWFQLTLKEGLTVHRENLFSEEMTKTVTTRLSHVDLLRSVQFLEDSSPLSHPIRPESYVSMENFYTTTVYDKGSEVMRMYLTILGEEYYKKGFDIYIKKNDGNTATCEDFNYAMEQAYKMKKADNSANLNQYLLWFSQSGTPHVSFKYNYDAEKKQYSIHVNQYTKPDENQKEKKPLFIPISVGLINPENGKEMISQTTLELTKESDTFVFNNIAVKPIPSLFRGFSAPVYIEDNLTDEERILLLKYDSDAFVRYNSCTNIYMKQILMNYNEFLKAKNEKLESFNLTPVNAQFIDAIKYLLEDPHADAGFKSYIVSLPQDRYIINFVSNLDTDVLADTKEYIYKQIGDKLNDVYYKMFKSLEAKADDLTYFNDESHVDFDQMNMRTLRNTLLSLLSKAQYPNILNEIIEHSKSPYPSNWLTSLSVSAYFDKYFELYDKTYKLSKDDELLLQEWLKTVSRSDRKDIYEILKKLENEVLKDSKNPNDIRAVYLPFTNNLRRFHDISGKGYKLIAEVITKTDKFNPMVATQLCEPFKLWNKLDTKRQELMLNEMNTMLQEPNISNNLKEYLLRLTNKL

inhibition, active:
CCCNC(=O)C1CCN(S(=O)(=O)c2ccc3nc4c(c(C(=O)O)c3c2)CCCCC4)CC1 25.7%
Cc1ccc(NC(=O)N2CCC(C(=O)NCc3ccccc3)CC2)cc1 26.3%
Nc1c(C(=O)N2CCOCC2)sc(=S)n1-c1ccccc1 24.9%

inhibition, inactive:
NNC(=O)c1cc2c(s1)-c1cc(Cl)ccc1SC2 3.34%
COc1ccc(N(C)C(=S)Nc2ccc3nc(C)c(C)nc3c2)cc1 0.41%
CCc1cc2c3c(c(=O)oc2cc1O)CCCC3 22.5%
O=C(Nc1cccc(S(=O)(=O)N2CCCCC2)c1)c1ccccc1NS(=O)(=O)c1ccc(F)cc1 11.5%
O=C(O)CCCC(=O)NNc1ncnc2ccccc12 13.7%
CCn1c(=O)c(C(=O)NNS(=O)(=O)c2ccc(C)cc2)c(O)c2ccccc21 5.97%
CC(=O)Nc1nc(C(=O)O)cs1 -0.08%
COc1ccccc1N(C)S(=O)(=O)c1ccc(C(=O)OCC(=O)NCc2ccco2)cc1 -0.82%
Cc1cc(C)c2c3c(sc2n1)C1(CCSCC1)C(C#N)=C(N)O3 9.27%
COc1cccc(-n2c(C)cc(/C=C3/C(=N)N4C(=NC3=O)SN=C4S(C)(=O)=O)c2C)c1 16.2%
CCN(CC(=O)Nc1ccccc1OC)C(=O)COc1ccc2ccccc2c1 5.71%
CCC(=O)NC(=S)Nc1ccc(N2CCOCC2)cc1 4.46%
COc1ccc(/C=C2/S/C(=N/S(=O)(=O)Cc3ccccc3)NC2=O)cc1OC 12.7%
CC12COC3(C(=O)NCCc4ccccc4)CC1CCC32C (configuration not stated) 3.11%
COc1cccc(OC)c1C(=O)N1CCN(c2c(Cc3ccccc3)c(C)nc3ncnn23)CC1 7.55%
COc1cnn(Cc2ccccc2)c(=O)c1SCc1ccccc1 2.35%
COc1ccc(NC(=O)Nc2ccc(OCC(=O)N3CCOCC3)cc2)cc1OC 0.44%
COc1ccc2cc1Oc1ccc(cc1)C[C@H]1c3cc(c(OC)cc3CCN1C)Oc1c(OC)c(OC)cc3c1[C@H](C2)N(C)CC3 0.59%
COCCn1c(SCc2cc(C(C)=O)ccc2OC)nc2cc(Cl)ccc2c1=O 2.27%
CC(=O)Nc1ccc(S(=O)(=O)N2CCC(NC(=O)C(Cc3cccn3C)NC(C)=O)CC2)cc1 (configuration not stated) -2.05%
Cc1cccc(-n2cc(CNCCc3nc(C)cc(C)n3)c(-c3cccc(F)c3)n2)c1 0.33%
O=C(O)c1ccccc1N/N=C/c1cc(Br)cc(Br)c1O 17.7%
O=c1nc(N2CCCC2)nc(Nc2ccccc2)[nH]1 9.86%
Nc1c(N(CCO)C(=O)C2CCCCC2)c(=O)[nH]c(=O)n1Cc1ccccc1 3.34%
CCCc1cc(=O)oc2cc(C)cc(OCc3nn[nH]n3)c12 17.7%
C/C(=N/NC(=O)CN1CCN(S(=O)(=O)c2ccc(Br)cc2)CC1)c1ccco1 3.47%
O=C(NCCc1ccccc1)c1nc2c(nnn2Cc2ccccc2Cl)c(=O)[nH]1 -9.83%
Cc1cccc2cc(CN(C(=O)c3cnccn3)C3CCCCC3)c(Cl)nc12 5.74%
CC(=O)Cc1nsc(NC(=O)c2ccc(Br)o2)n1 0.84%
COc1cc(Cl)c(C)cc1NC(=O)c1ccc2c(SCC(=O)O)c3c(nc2c1)CCCC3 39.2%
COc1ccc(C(=O)/C(=C/c2cccs2)c2nc3ccccc3o2)cc1 15.5%
CCSc1nnc(NC(=O)CSc2c(Cl)cccc2Cl)s1 4.43%
CN1CCN(C(=O)CCNC(=O)Cn2ccc3ccccc3c2=O)CC1 2.23%
CCOc1cc(/C=N/N=C2/NC(=O)C(CC(=O)O)S2)ccc1OCc1ccc(Cl)cc1 (configuration not stated) 9.38%
O=S(=O)(Nc1cccc(S(=O)(=O)N2CCCCCC2)c1)c1ccccc1 -2%
CCCN=C(C)C1=C(O)c2ccccc2C1=O 3.71%
OCCN1CCN(CCOc2ccccc2-c2ccccc2)CC1 -1.14%
O=C(c1ccco1)N1CCN(Cc2cccnc2)CC1 3.43%
CCOC(=O)COc1ccc(Br)cc1C1NC(=O)NC(C)=C1C(=O)NCc1ccccc1 (configuration not stated) -5.37%
Cc1noc(NS(=O)(=O)c2ccc(NC(=O)c3ccc(OC(C)C)cc3)cc2)c1C 4.64%
Cc1ccccc1CS(=O)(=O)c1cn(CC(=O)N2CCC(C)CC2)c2ccccc12 9.75%
CSc1nc(N(C)CCO)c2sc3nc(-c4ccco4)c4c(c3c2n1)CCC4 11.4%
CCCCN(CC)CCCNC(=O)c1cc2cc3ccc(OC)cc3nc2o1 29.5%
NS(=O)(=O)c1ccc(NC(=S)NC(=O)/C=C/c2ccco2)cc1 22.5%
